# CatB block: human cathepsin B inhibition. P07858. purified cathepsin B, fluorogenic substrate, fluorescence. inhibition, %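 (tested at 10 µM)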. 63,000 compounds, 0.1% hits; in the data active means inhibition above about 21%;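 further: 0% = enzyme with no compound and 100% = no enzyme blank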
# Cathepsin G inh: blocks human cathepsin G enzyme activity; P08311; purified enzyme, AMC-tetrapeptide fluorescence, pooled mixtures; inhibition, % at 5 µM (by protocol); 62,000 compounds, 0.2% hits; AID 581;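 active means inhibition above 20% in each of the two mixture wells holding the compound; inactive means inhibition of 20% or less in either well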;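 further: 0% = enzyme control without mixture and 100% = blank lacking enzyme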
# Target sequence (P08311 21-244 limits assumed): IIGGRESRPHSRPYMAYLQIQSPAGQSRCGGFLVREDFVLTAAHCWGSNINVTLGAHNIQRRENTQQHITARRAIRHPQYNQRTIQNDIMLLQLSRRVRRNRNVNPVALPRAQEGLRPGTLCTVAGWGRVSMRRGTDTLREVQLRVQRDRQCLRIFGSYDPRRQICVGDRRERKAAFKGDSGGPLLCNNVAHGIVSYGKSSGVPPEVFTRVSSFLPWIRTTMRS
# C1s inh: human complement C1s inhibition; purified C1s, fluorogenic AMC substrate, pooled mixtures; mean inhibition % of two 10-compound mixtures (hits give high values), % at 5 µM (by protocol); 62,000 compounds, 0.16% hits; AID 538;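 active means inhibition above 20% in each of the two 10-compound mixture wells holding the compound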;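 further: 0% = enzyme wells lacking compound mixture and 100% = no-enzyme blank wells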
# CatS block: human cathepsin S inhibition; P25774; recombinant cathepsin S, AMC dipeptide fluorescence, pooled mixtures; inhibition, %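 (tested at 5 µM per compound within 10-compound mixtures)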; 62,000 compounds, 0.06% hits; AID 501; in the data active means inhibition above about 32%, passing the limit was not always enough;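 further: 0% = enzyme without compound and 100% = blank without enzyme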
# CatL inh: blocks human cathepsin L protease activity | inhibition, %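 (tested at 10 µM)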 | AID 460 | 58,000 compounds, 0.17% hits | P07711 | purified cathepsin L, fluorogenic substrate, fluorescence; in the data active means inhibition above about 45%;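 further: 0% = enzyme with no compound and 100% = no enzyme blank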
# CatB mix inh: human cathepsin B inhibition by mixtures; 62,000 compounds, 0.06% hits; inhibition, %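 (ten-compound pools at 5 µM per compound and 50 µM total)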; P07858; AID 488; Purified cathepsin B, AMC dipeptide fluorescence, compound mixtures; in the data active means inhibition above about 22%, passing the limit was not always enough;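 further: 0% = enzyme without compound and 100% = no enzyme blank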
# Active calls of the source: *; nt = no result shown. An excerpt weighted towards active compounds, which were near 0.58% of everything screened.
SMILES,CatB block,Cathepsin G inh,C1s inh,CatS block,CatL inh,CatB mix inh
Cc1c(-c2ccccc2)sc(N)c1C(=O)N1CCOCC1,0,-2,3,-3,15,0
CC1(C)COCN1S(=O)(=O)c1ccc(C(=O)Nc2nnc(-c3ccc(Cl)s3)o2)cc1,1,10,23*,3,8,4
COc1ccc2c(c1)CCc1c(C(=O)Nc3cc(C)n(Cc4ccc(Cl)cc4)n3)noc1-2,4,66*,12,-4,0,1
COc1nc(N(C#N)CC(N)=O)nc(N2CCCC2)n1,37*,0,-1,-4,1,23*
CCCCC(CCC(=O)Nc1ccccc1C(=O)OCC)C(=O)O (configuration not stated),-1,0,-27,16,17,6
O=C(NCCc1ccccc1)c1noc2c1CCc1ccccc1-2,4,101*,26*,12,21,1
CC(=O)n1nc(-c2ccco2)nc1N,9,-8,-40,9,25,6
COc1ccc(CCNC(=O)Cn2c(-c3nonc3N)nc3ccccc32)cc1OC,14,10,9,-7,10,12
Cc1cc(C)c2c(=O)n(CC(=O)NCCCN3CCOCC3)sc2n1,2,6,14,2,12,5
CC1CCN(S(=O)(=O)c2cccc(C(=O)Nc3ccccn3)c2)CC1,1,-6,-78,-6,10,-3
COc1ccc(-c2cc(C(=O)Nc3c(C)nn(Cc4ccccc4Cl)c3C)no2)cc1,4,52*,10,3,-1,1
Cc1ccc2oc(=O)c3cc(C(=O)N4CCN(c5ncccn5)CC4)sc3c2c1,-3,-2,-10,-2,-12,3
Nc1nonc1-c1nc2ccccc2n1CC(=O)N1CCN(c2ccc(F)cc2)CC1,37*,1,-4,4,nt,10
COc1cccc(C(=O)Oc2cc(N)n(S(=O)(=O)c3ccc(C)cc3)n2)c1OC,13,17,5,12,16,9
CC(=O)Nc1cccc(-c2nc3ccccc3c(=O)o2)c1,1,65*,22,-2,-10,-3
CC1CN(S(=O)(=O)c2ccc(C(=O)Nc3sc4c(c3C(N)=O)CCN(C)C4)cc2)CC(C)O1 (configuration not stated),1,-5,-47,1,6,-5
CCOC(=O)c1cn2c3c(c(F)c(F)c(F)c3c1=O)SC(N1CCCC1)=N2,2,3,-3,0,-25,-1
COc1ccc(NC(C)=O)cc1NC(=O)CSc1nnc(-c2ccc(F)cc2)n1N,6,-5,-1,11,4,9
Cn1c(C2=C(O)CN(c3ccc4c(c3)OCCO4)C2=N)nc2ccccc21,2,8,12,-4,4,1
Nc1nonc1C(=O)OCC(=O)N1CCOCC1,31*,0,-4,0,8,8
COc1nc(N2CCCCCC2)nc(N2CCCCCC2)n1,4,-9,26,-4,1,3
CC(=O)CCc1c(C)c2cccc(C)c2[nH]c1=O,3,10,8,-1,104*,0
CC(C)(C)OC(=O)N[C@@H](Cc1ccccc1)c1nnc(S(=O)(=O)Cc2ccccc2)o1,0,83*,5,-6,13,-2
O=C(Oc1oc(-c2ccco2)nc1C=Nc1ccccc1)c1ccco1,22*,11,14,2,18,11
Nc1nc(C(=O)N2CCOCC2)nn1C(=O)c1ccc(Cl)cc1,-3,40*,32*,0,nt,3
SMILES,CatB block,Cathepsin G inh,C1s inh,CatS block,CatL inh,CatB mix inh
Cc1ccc(NC(=O)Cc2nn(C)c(=O)c3ccccc23)cc1F,6,21*,23,13,19,6
COC(=O)C1=C(C)N(c2cc(Cl)cc(Cl)c2)C(=O)C1,3,9,-7,4,9,3
Cc1cccc(N(CC(=O)NC2CCCCC2)C(=O)CCC(=O)Nc2cc(C)ccn2)c1,4,11,13,nt,5,13
C=CCn1c(O)c(CN2CCOCC2)c(C)c(C#N)c1=O,-3,-2,3,4,103*,-1
CCOc1cccc(NC(=O)c2ccc(S(=O)(=O)N3CCCC3)cc2)c1,0,-6,-41,-5,1,-1
CCCCCNC(CC(=O)Nc1ccc(OC)cc1)C(=O)O (configuration not stated),1,11,6,3,13,6
